Measured values taken from PubChem BioAssay AID652104 (National Center for Advancing Translational Sciences (NCATS), 2013).
Out of some 410,000 compounds screened, about 7,200 (1.8%) were called active. Not shown: some 7% with an inconclusive outcome. The list comes from a sample in which actives are over-represented; it also holds similar structures and randomly drawn compounds. Entries that show only a call come without a potency. A number with no mark means an inactive call. Calls follow the shape of the dose curve; as a rule, active = well fitted activation curve with a large enough effect; inconclusive = small, poorly fitted or top-dose-only effect, or another doubt; inactive = no such curve, though single readings can be large or run the other way.

Test: qHTS of TDP-43 Inhibitors; also: nearly all actives have a fitted effect of over 50% in size
Conditions: TDP-43 expressing yeast growth rescue, BacTiter-Glo, 24 h; series mostly up to 46.1 µM
Method in brief: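 Cell-based yeast growth screen: TDP-43 expression induced in galactose, inoculum OD600=0.02 after raffinose pregrowth to mid-log. Read-out BacTiter-Glo luminescence at 24 hr, 30 deg C; inhibition of toxicity seen as signal increase.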
Potency is read from the fitted curve at half-maximal effect.

SMILES | Potency | growth rescue (activation)
CC(C)c1ccc(NS(=O)(=O)c2ccc3[nH]cc(C(=O)NC4CCCC4)c(=O)c3c2)cc1 | inactive | –
Cc1ccn2c(Nc3ccc4c(c3)OCCO4)c(-c3ccc(C)s3)nc2c1 | inactive | –
N/C(=N\OC(=O)N1c2ccccc2Sc2ccccc21)c1ccc(Br)cc1 | inactive | –
Cc1ccc(Cn2c(C)c(C(=O)NCc3ccccc3C(F)(F)F)sc2=O)cc1 | 15.8 µM (active) | –
Cc1cc(Br)cn2c(Cc3ccccc3C(F)(F)F)c(C3CCCCC3)nc12 | inactive | –
COc1ccc(-c2cn3c(n2)sc2cc(C(=O)Nc4ccccc4F)ccc23)cc1 | inactive | –
COc1ccc(-c2csc(-c3c(N)c(C(=O)c4ccc(OC)c(OC)c4)n4ccccc34)n2)cc1 | inactive | –
COc1ccc(-c2cn3nc(N4CCC(C(=O)Nc5cccc(C)c5C)CC4)sc3n2)cc1 | inactive | –
COc1ccc2oc(C(=O)NCc3ccco3)c(C)c2c1 | 12.6 µM (active) | –
O=C(/C=C/c1ccccc1)N1CCN(Cc2cc(=O)n3nc(-c4ccccc4F)sc3n2)CC1 | inactive | –
CC(C)(C)N(Cc1ccccc1)C(=O)c1ccncc1 | inactive | –
CCc1ccccc1N(C)C(=O)C1CCCN(c2ncnc3onc(-c4ccc(F)cc4)c23)C1 (centres undefined) | inactive | –
Cc1cccc(NS(=O)(=O)c2ccc([N+](=O)[O-])cc2)n1 | inactive | –
COc1ccc(C2=NN(C(=O)CSc3nnnn3C)C(c3ccco3)C2)cc1 (centres undefined) | inactive | –
O=C(COc1ccc2ccccc2c1)N1CCN(C(=O)c2cccs2)CC1 | inactive | –
COc1ccc(Cn2ccn(Cc3cccc(OC)c3)c(=O)c2=O)cc1 | inactive | –
CC(C)CNc1ncnc2c1nnn2C | inactive | –
CCOc1ccccc1NC(=O)Cn1c(=O)n(Cc2ccccc2)c(=O)c2c(C)c(C(=O)N(C)C)sc21 | inactive | –
O=C(CSC1=NCCS1)Nc1nc(-c2ccccc2)cs1 | 22.4 µM (active) | –
COCOCCn1cc(CN2CCS(=O)(=O)N(Cc3ccc(-c4ccc(OC)cc4)cc3)C(CC(C)C)C2=O)nn1 (centres undefined) | inactive | –
CCCC(=O)Nc1ccc(NC(=O)c2sc3ccccc3c2Cl)cc1 | inactive | –
Cc1ccc(CN2C(=O)SC(Nc3ccccc3)C2=O)cc1 (centres undefined) | inactive | –

SMILES | Potency | growth rescue (activation)
Cc1nnc(SCc2cc(=O)c3cc(F)ccc3[nH]2)n1C | inactive | –
Cc1cc(C)nc(-n2ncc3c2CC(c2ccc(C(C)C)cc2)CC3=O)n1 (centres undefined) | 28.2 µM (active) | –
COc1ccc(S(=O)(=O)N2CCN(C(=S)NCC3CCCO3)CC2)cc1OC (centres undefined) | inactive | –
COc1ccc(-c2csc(-c3cccs3)n2)cc1OC | 11.2 µM (active) | –
CC1CCCN(Cc2c(O)ccc3c(=O)c(Oc4ccc(C(C)(C)C)cc4)c(C(F)(F)F)oc23)C1 (centres undefined) | inactive | –
CCCCC(=O)Nc1ccccc1N1CCN(c2ccc(F)cc2)CC1 | 22.4 µM (active) | –
COc1ccccc1CNc1nc2ccc(Cl)cc2n2cnnc12 | inactive | –
CCn1c(=O)c(=O)n(CC)c2cc(N3CCCCC3)c(NC(=O)c3cccc(F)c3)cc21 | inactive | –
O=C(Nc1ccc(O)c(-c2nc3ccccc3o2)c1)c1ccc(-c2cccc(Cl)c2)o1 | inactive | –
CCOC(=O)CNc1nc(Cl)nc(Nc2ccccc2)n1 | inactive | –
CCc1nn(CC(=O)Nc2cc(C)cc(C)c2)c(=O)c2cc3sccc3n12 | inactive | –
CCOC1CCCCC1NS(=O)(=O)c1ccc(Cl)cc1 (centres undefined) | inactive | –
Cn1c(C(=O)Nc2cccc(C(F)(F)F)c2)cc2c(=O)n3ccccc3nc21 | inactive | –
Cc1cc(C)cc(NC(=O)CCCc2nc(-c3ccccc3Cl)no2)c1 | inactive | –
Nc1nc(Nc2ccccc2F)nc(NC2CCCCC2)c1[N+](=O)[O-] | inactive | –
Cc1nn(C(=O)c2c(F)cccc2F)c(C)c1S(=O)(=O)N1CCOCC1 | inactive | –
Cc1nc2ccccc2nc(=O)c1NNc1ccc([N+](=O)[O-])cc1 | – | 12.8% [at 9.22 µM]
O=C(Nc1cccc2cccnc12)c1cccc(Cl)c1 | 14.1 µM (active) | –
Cc1oc2cc([N+](=O)[O-])c(O)c([N+](=O)[O-])c2c1C(=O)c1ccc(Br)cc1 | – | -43.2% [at 9.22 µM]
Cc1cccc(OCCCC(=O)Nc2sc3c(c2C(N)=O)CCC(C)C3)c1 (centres undefined) | inactive | –
Cc1ccc(C(=O)Oc2ccc(C(=S)N3CCOCC3)cc2)cc1 | inactive | –
CC1=C(C(=O)Nc2ccccc2Cl)C(c2cccs2)n2ncnc2N1 (centres undefined) | inactive | –

SMILES | Potency | growth rescue (activation)
CCc1ccc2oc(-c3ccc(C)c(NC(=O)/C=C/c4ccco4)c3)nc2c1 | inactive | –
Cc1ccccc1Cn1c(C)c(C(=O)NCc2cccc(C(F)(F)F)c2)sc1=O | inactive | –
O=C1OC(C(=O)Nc2cccc(Br)c2)Cc2ccccc21 (centres undefined) | inactive | –
CN(O)C(=S)c1ccccc1 | 3.55 µM (active) | –
Cc1ccc(Nc2c(-c3ccc(Cl)cc3)nc3sccn23)c(C)c1 | 25.1 µM (active) | –
Cc1cc(C(=O)CCl)c(C)n1CC1COc2ccccc2O1 (centres undefined) | 20 µM (active) | –
Cc1ccccc1S(=O)(=O)NC(=O)C1(C)CCN1C(=O)C1(c2ccccc2)CCCC1 (centres undefined) | 35.5 µM (active) | –
COc1cc(OC)c(OC)cc1/C=C/c1nc2cc3ccccc3cc2c(=O)n1-c1ccc(F)c(Cl)c1 | inactive | –
O=C(CSc1nn(-c2ccc(F)cc2)c(=S)s1)NC1CCS(=O)(=O)C1 (centres undefined) | inactive | –
CCc1cccc(NC(=O)Cn2nc(CC)n3c(cc4cc(C)ccc43)c2=O)c1 | inactive | –
COc1ccc(NC(=O)N2CCCn3nc(C)cc32)cc1OC | inactive | –
O=C(O)Cn1c(Cc2ccccc2)nc2ccccc21 | inactive | –
CCOC(=O)c1scc(-c2ccc(C)cc2)c1S(=O)(=O)Nc1cc(C)ccc1C | inactive | –
O=C(Nc1cccc2cccnc12)c1cccc2c(Br)cccc12 | inactive | –
CCOc1ccc(Nc2nc3c(S(=O)(=O)c4cccc(Cl)c4)nnn3c3ccsc23)cc1 | inactive | –
CCC(C)[C@H]1COCCS(=O)(=O)N1Cc1ccc(C)cc1 (some centres undefined) | inactive | –
Cc1ccc(C(=O)CC2(O)C(=O)N(CCc3ccccc3)c3ccc(Br)cc32)cc1 (centres undefined) | 35.5 µM (active) | –
Cc1cc(C)cc(OCC(=O)Nc2c(C(=O)c3ccccc3)oc3ccccc23)c1 | inactive | –
CCC1=Nc2cc(C(=O)NCCCOC(C)C)ccc2Sc2ccc(C)cc21 | inactive | –
CCC1CCCCN1C(=O)Cn1c(=O)n(CCCCCC(=O)NCc2ccccc2)c(=O)c2sccc21 (centres undefined) | inactive | –
